Shown are actives, neighbours in structure and some others; about 18% of the full set was active somewhere.
LDHA inh = qHTS assay for inhibitors of human lactate dehydrogenase; L-lactate dehydrogenase A chain (Homo sapiens), P00338; purified LDHA, NADH/diaphorase-resazurin fluorescence; active compounds read low; activity change, % (values are at about 110 or 230 µM); 480,000 tested, 0.15% active; AID 1347041, 2019; in the data active means activity change below about -30%; inconclusive means mostly about -25% to -30%
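LDH5 2 nM; NADH 0.06 mM, pyruvate 0.2 mM; 200 mM Tris pH 7.4, EDTA, Tween-20; 5 min RT. Detection: diaphorase 0.133 mg/mL + resazurin 37 µM, fluorescence ex540/em590 at 0 and 20 min; normalized to enzyme-free and DMSO wells.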
TDP1 cell CPT = qHTS for Inhibitors of human tyrosyl-DNA phosphodiesterase 1 (TDP1): qHTS in cells in presence of CPT; 420,000 tested, 12% active; AID 686979, 2013; chicken DT40 Tdp1-/-;hTDP1 cells + 20 nM CPT, ATP luminescence, 48 h; Potency, µM (doses to about 46.2 µM), hits mostly inhibitors; further: nearly all actives have a fitted effect of over 55% in size
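Cell growth measured by CellTiter-Glo luminescence after a minimum 48 h, 37 C compound exposure with 20 nM CPT in Tdp1-knockout DT40 cells stably expressing hTDP1, seeded 400/well; qHTS titration format.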
DT40 TDP1 no CPT = qHTS for Inhibitors of human tyrosyl-DNA phosphodiesterase 1 (TDP1): qHTS in cells in absence of CPT | DT40 Tdp1-/- hTDP1 cells, no CPT, ATP luminescence, 48 h | Potency, µM (series often up to 46.2 µM), actives largely listed as inhibitors | 420,000 tested, 15% active | AID 686978, 2013; further: nearly all actives have a fitted effect of over 55% in size
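Growth of hTDP1-complemented DT40 Tdp1-knockout cells is measured by ATP luminescence after at least 48 hr compound exposure at 37 °C, with DMSO substituting for the 20 nM CPT used in the parallel screen.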
IL1B secr inh = qHTS for Inhibitors of Inflammasome Signaling: IL-1-beta AlphaLISA Primary Screen | activity change, % at 57.5 µM | AID 743279, 2014 | THP-1 LPS/ATP IL-1B secretion, AlphaLISA, 16 h; active compounds read low | 360,000 tested, 4.7% active; in the data active means activity change below about -50%; inconclusive means mostly about -30% to -49%
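THP-1 cells pretreated 1 hr with compounds (up to 57.5 uM final), then stimulated with LPS (250 ng/mL final) plus ATP (1.25 mM final); secreted IL-1B measured by AlphaLISA after 16 hr, decreased signal indicating inhibition.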
Gal4-VP16 FLuc = VP16 counterscreen qHTS for inhibitors of ROR gamma transcriptional activity | AID 2546, 2010 | 310,000 tested, 3.5% active | Drosophila S2 Gal4-VP16 UAS-luciferase, luminescence, 20 h | Potency, µM (series often up to 53.6 µM), actives largely listed as inhibitors;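 further: Gal4-VP16 expression switched on by copper sulfate through the metallothionein promoter; nearly all actives have a fitted effect of over 50% in size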
RORgamma inh = qHTS for inhibitors of ROR gamma transcriptional activity; 310,000 tested, 5.4% active; Drosophila S2 Gal4-RORgamma UAS-luciferase reporter, 20 h; AID 2551, 2010; Potency, µM (top dose mostly 53.6 µM), most hits filed as inhibitors; Nuclear receptor ROR-gamma (Mus musculus), P51450; further: nearly all actives have a fitted effect of over 60% in size
Target sequence (P51450 whole entry, looked up, the tested form may be a part): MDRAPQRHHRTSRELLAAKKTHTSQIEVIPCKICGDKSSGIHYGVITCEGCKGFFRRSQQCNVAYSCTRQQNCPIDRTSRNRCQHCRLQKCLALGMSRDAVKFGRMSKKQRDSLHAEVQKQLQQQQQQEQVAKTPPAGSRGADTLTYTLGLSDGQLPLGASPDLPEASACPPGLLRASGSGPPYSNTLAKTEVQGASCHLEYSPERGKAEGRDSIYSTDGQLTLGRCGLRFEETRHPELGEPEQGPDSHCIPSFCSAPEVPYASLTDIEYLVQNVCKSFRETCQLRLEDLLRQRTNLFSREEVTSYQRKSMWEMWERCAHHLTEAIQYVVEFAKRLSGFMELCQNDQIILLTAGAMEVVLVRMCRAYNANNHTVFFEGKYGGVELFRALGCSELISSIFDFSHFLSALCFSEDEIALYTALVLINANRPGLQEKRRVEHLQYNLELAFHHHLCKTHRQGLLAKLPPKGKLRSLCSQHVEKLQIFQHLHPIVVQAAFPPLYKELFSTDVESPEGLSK
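Stable Schneider cell line, Gal4 DNA-binding domain fused to ROR gamma, UAS-luciferase. Cmpd 1 hr RT → CuSO4 700 uM final → 20 hr RT → luciferase reagent 10 min → luminescence.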
A number is an active result; 0 = inactive; ? = inconclusive; - = no result given; [ ] = another dose, or the depositor's remark. Unless noted, the call rests on the fitted dose curve; in most records, active means well fitted curve in the direction sought with a large enough effect; inconclusive means small, poorly fitted or top-dose-only effect, or another doubt; inactive means no such curve, though single readings can be large; an effect the other way counts as inactive or inconclusive.

SMILES | LDHA inh | TDP1 cell CPT | DT40 TDP1 no CPT | IL1B secr inh | Gal4-VP16 FLuc | RORgamma inh
Cc1cccc(N2CCN(C(=O)CCCn3c(=O)[nH]c4ccsc4c3=O)CC2C)c1 (stereo unspecified) | 0 | 0 | 26µM | 0 | 0 | ?
COc1ccc(S(=O)(=O)N(CC(=O)NCCC(C)C)c2ccccc2)cc1OC | 0 | 0 | ? | 0 | 0 | 0
CCCCNC(=O)NC(=O)CSc1nc(-c2ccco2)nc2ccccc12 | 0 | - | - | - | - | -
Cc1cccc(C)c1NC(=O)C(c1ccccc1)N1CCN(c2ccc(F)cc2)CC1 (stereo unspecified) | 0 | ? | 0 | 0 | - | -
O=C(CCS(=O)(=O)Cc1ccccc1F)N1CCc2ccccc2C1 | 0 | 23.1µM | 16.4µM | 0 | 0 | 0
CC/C(=C\C(=O)c1ccncc1)Nc1ccc(O)cc1 | 0 | ? | 21µM | ? | ? | 0
CN=Cc1nc(-c2ccccc2)oc1O | 0 | 0 | 0 | 0 | 0 | ?
Cc1nn(Cc2cc(C(=O)O)c3ccccc3n2)c(C)c1Cl | 0 | - | - | - | - | -
Cc1cc(C)cc(NS(=O)(=O)c2ccc3[nH]cc(C(=O)NCc4ccco4)c(=O)c3c2)c1 | 0 | 12µM | 15µM | -56 | 0 | 0
COc1ccc(N(C(=O)C(C)C)S(=O)(=O)c2ccc3ccccc3c2)cc1 | 0 | 14.6µM | ? | 0 | 0 | 0
Cc1cccc(C)c1NC(=O)c1cccc2c1-c1ccccc1C2=O | 0 | ? | ? | 0 | 0 | 0
COc1ccc(C=C2SC(=S)N(CCCN3CCOCC3)C2=O)c(OC)c1 | 0 | ? | 16.4µM | 0 | - | -
CCc1nc2c(OCc3ccc(C#N)cc3)cccn2c1N(C)C(=O)c1ccco1 | 0 | 0 | 0 | 0 | - | -
COc1ccc(CCNC(=O)c2cc(C(C)C)on2)cc1OC | 0 | ? | ? | 0 | 0 | ?
O=C(c1ccc(Cl)cc1Cl)N1CCC(c2nc3ccccc3o2)CC1 | 0 | - | - | - | - | -
Cc1sc2ncnc(N3CCN(c4ccccc4)CC3)c2c1-c1ccc(F)cc1 | 0 | - | - | - | - | -
O=C(Cn1ncc2c1-c1ccccc1OC2)Nc1ccc(S(=O)(=O)N2CCCCC2)cc1 | 0 | ? | ? | ? | 0 | 0
Cc1ccc(Oc2ccc(NC(=O)C3CCCCC3)cc2)cc1 | 0 | - | - | - | - | -
COC(C/C=C/[C@H](O)[C@@H](C)OCc1ccccc1)OC | 0 | 0 | 0 | 0 | - | -
Cc1cc(C)cc(C(=O)Nc2ccc(NC(=O)c3cccs3)cc2)c1 | 0 | ? | ? | 0 | ? | ?
C=C(NC(=O)C(=C)NC(=O)c1csc(C2=N[C@@H]3c4csc(n4)[C@@H]4NC(=O)c5csc(n5)[C@@H]([C@](C)(O)[C@H](C)O)NC(=O)[C@@H]5CSC(=N5)/C(=C/C)NC(=O)[C@@H]([C@H](C)O)NC(=O)c5csc(n5)[C@]3(CC2)NC(=O)[C@@H](C)NC(=O)C(=C)NC(=O)[C@@H](C)NC(=O)[C@@H]([C@@H](C)CC)N[C@H]2C=Cc3c([C@H](C)O)cc(nc3[C@@H]2O)C(=O)O[C@H]4C)n1)C(N)=O | - | - | - | - | 0 | 0[2.98 µM]
CN(C)S(=O)(=O)N1CCN(S(=O)(=O)c2ccc(F)cc2)CC1 | 0 | 0 | 0 | 0 | 0 | 0
Cc1cc(Cl)ccc1OCC(=O)NC(=S)Nc1ccc(Cl)cn1 | 0 | 0 | 0 | 0 | 0 | 5.6µM
Cc1nc2cc(NC(=O)COc3ccc(Br)cc3F)ccc2o1 | 0 | - | - | - | - | -
COc1ccc(C2=C(C)C(N3CCC(C(=O)NC4CCCCC4)CC3)=NS2(=O)=O)cc1 | 0 | - | - | - | - | -
SMILES | LDHA inh | TDP1 cell CPT | DT40 TDP1 no CPT | IL1B secr inh | Gal4-VP16 FLuc | RORgamma inh
O=C(Nc1cc(Sc2nc3ccccc3s2)cc([N+](=O)[O-])c1)c1ccccc1 | 0 | ? | 16µM | 0 | 0 | 0
CCOc1ccc(C(=O)c2cn(Cc3ccccc3OC)c3cc4c(cc3c2=O)OCCO4)cc1 | 0 | ? | 14.6µM | - | - | -
C=CCc1ccc(OCCCCNC(C)CC)c(OC)c1 (stereo unspecified) | 0 | ? | 18µM | 0 | 0 | 0
Cc1ccc(S(=O)(=O)NCc2ccc(C(=O)NCCN(Cc3ccccc3)C(C)C)cc2)cc1 | 0 | ? | 16.4µM | -65.9 | 0 | 0
COc1ccc(-c2noc(CCC(=O)N3CCN(c4cccc(OC)c4)CC3)n2)cc1 | 0 | ? | 16µM | 0 | - | -
COc1ccc(-n2nc3ccc(NC(=O)c4cccc(OCCC(C)C)c4)cc3n2)cc1 | 0 | 18µM | 7.3µM | - | - | -
COC(=O)CCSc1cc(NCCOC(C)=O)c([N+](=O)[O-])c2nonc12 | 0 | 11µM | 18µM | -97 | 0 | 0
N=c1c2c(-c3ccccc3)c(-c3ccccc3)oc2ncn1CCN1CCOCC1 | 0 | ? | 16µM | ? | 0 | 0
Cc1ccc(CSc2nc(=O)c3c(C)cc(C)nc3n2C2CC2)cc1 | 0 | 20.6µM | 20.6µM | - | - | -
Clc1ccc(CN2CCc3nc(N4CCN(c5ccccn5)CC4)ncc3C2)cc1 | 0 | 0 | 0 | - | - | -
CCCCC(=O)Nc1ccc(NCc2ccc(C)s2)cc1 | 0 | ? | 3.7µM | 0 | 0 | 0
Cc1ccc(S(=O)(=O)NCC(CCC(=O)O)C(F)(F)F)cc1 (stereo unspecified) | 0 | - | - | - | - | -
Cn1nc(C(F)(F)F)c(C#N)c1N1CCN(c2ccc(F)cc2)CC1 | 0 | ? | 21µM | 0 | 0 | 0
O=C(c1c(F)cccc1F)N(Cc1ccccn1)C1CCCC1 | 0 | 18.4µM | 4.61µM | 0 | - | 0[0.365 µM]
Fc1cccc(NC(=S)NC2CC2)c1 | 0 | - | - | - | - | -
Cc1[nH]c2ccccc2c1C(=O)C(=O)Nc1ccccc1CN(C)C | 0 | - | - | - | - | -
NC(c1ccccc1)c1csc(Nc2ccc(C(=O)c3ccccc3)cc2)n1 (stereo unspecified) | 0 | ? | 18.4µM | ? | - | -
CN(Cc1cccs1)C(=O)/C=C/c1ccccc1[N+](=O)[O-] | 0 | 0 | 0 | 0 | 0 | 0
COc1ccc(CNC(=O)NCCc2c[nH]c3ccccc23)cc1 | 0 | ? | 0 | 0 | 0 | 0
O=C(/C=C/Nc1ccccc1F)C(F)(F)F | 0 | - | - | - | - | -
COc1ccc(CNC(=O)CCc2ncc(-c3ccccc3)o2)cc1 | 0 | - | - | - | - | -
COc1ccc(N2CCN(C(=O)CCc3nnc4n(C)c(=O)c5sccc5n34)CC2)cc1 | 0 | 0 | 0 | - | - | -
CCC1CCCCN1CCCNC(=O)c1c(C)oc2ncn(CC(C)C)c(=O)c12 (stereo unspecified) | 0 | 0 | 0 | - | - | -

Screens deposited in PubChem BioAssay by National Center for Advancing Translational Sciences (NCATS).
